HEK cytotox = kills HEK 293 cells; 6.6% of 94,000 active; HEK 293 viability, ATP luminescence (CellTiter-Glo), 48-72 h; Potency, µM (titrated, usually from 115 µM), hits mostly inhibitors; also: nearly all actives have a fitted effect of over 60% in size
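HEK 293 cells seeded at 250 cells/well were exposed to compound for 48 or 72 hr at 37 degree Celsius. Viability taken as ATP content by CellTiter-Glo luminescence.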
NIH3T3 tox = NIH 3T3 cell cytotoxicity; NIH 3T3 viability, CellTiter-Glo ATP luminescence, 48-72 h; Potency, µM (top dose mostly 96.7 µM), actives largely listed as inhibitors; 4.3% of 94,000 active; also: nearly all actives have a fitted effect of over 55% in size
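Mouse fibroblast NIH 3T3 cells, 400 per well, received compound via pintool and were incubated for 48 or 72 hr prior to CellTiter-Glo ATP luminescence measurement.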
hNpr1 antagonist = blocks ANP-stimulated signaling of human Npr1 receptor; HEK293 hNpr1 GloSensor cGMP, ANP-stimulated luminescence; Potency, µM (series often up to 46.3 µM), hits mostly inhibitors; 1.6% of 76,000 active; calls by dose curve; also: nearly all actives have a fitted effect of over 60% in size
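HEK293 cells stably expressing human Npr1 and cGMP GloSensor pGS-40F, loaded 2 h with 2% GloSensor reagent, given compound 30 min at room temperature. Luminescence read before and 20 min after 0.1 nM hNppA.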
Luciferase inh = inhibitors of firefly (Photinus pyralis) luciferase. Potency, µM (highest dose often 115 µM), hits mostly inhibitors. AID 1347043. purified P. pyralis luciferase, luminescence, biochemical. 2.5% of 76,000 active; also: nearly all actives have a fitted effect of over 65% in size
Target sequence (P08659 whole entry, looked up): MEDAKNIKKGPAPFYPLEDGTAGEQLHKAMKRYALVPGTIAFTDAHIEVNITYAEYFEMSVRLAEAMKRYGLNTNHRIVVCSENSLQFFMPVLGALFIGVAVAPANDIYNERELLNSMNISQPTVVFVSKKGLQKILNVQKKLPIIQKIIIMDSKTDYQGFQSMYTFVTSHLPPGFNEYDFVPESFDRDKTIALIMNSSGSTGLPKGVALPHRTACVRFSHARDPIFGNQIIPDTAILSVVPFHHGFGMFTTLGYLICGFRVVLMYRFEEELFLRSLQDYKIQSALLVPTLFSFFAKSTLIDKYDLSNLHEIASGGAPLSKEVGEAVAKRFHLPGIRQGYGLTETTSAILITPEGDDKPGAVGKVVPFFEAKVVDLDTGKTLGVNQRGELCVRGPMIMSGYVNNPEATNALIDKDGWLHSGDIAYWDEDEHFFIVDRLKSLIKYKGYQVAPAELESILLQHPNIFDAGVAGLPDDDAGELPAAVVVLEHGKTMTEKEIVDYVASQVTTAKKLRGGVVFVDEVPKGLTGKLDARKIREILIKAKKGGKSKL
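Inhibitors were tested against purified firefly luciferase in a biochemical, low-substrate format (both substrates at 10uM) and luminescence measured with a CCD imager.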
GPT2 inh = blocks human glutamate pyruvate transaminase 2 | Q8TD30 | AID 1671188 | 0.25% of 100,000 active | Recombinant GPT2, coupled pyruvate oxidase/HRP Amplex Red fluorescence | Potency, µM (series often up to 57.7 µM), actives largely listed as inhibitors; also: nearly all actives have a fitted effect of over 60% in size
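Fluorescence of coupled pyruvate oxidase/HRP/Amplex Red system (50uM Amplex, 30 min, dark) reports pyruvate formed by GPT2. Enzyme reaction: 10ng/uL GPT2, 2mM L-alanine, 250uM a-KG, 30 min room temperature, pH 7.5; 50uM AOA control.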
Each line names hits and unclear results; the compound was inactive in the other large screens. Sampled rows, rich in hits. Any-hit rate of the full collection: about 10%. Unless noted, calls follow the shape of the dose curve; as a rule, active = well fitted curve in the direction sought with a large enough effect; inconclusive = small, poorly fitted or top-dose-only effect, or another doubt; inactive = no such curve, though single readings can be large; an effect the other way counts as inactive or inconclusive.

COc1ccc2ccc(OCc3nc(C(=O)N4CCCC(C)(CO)C4)co3)cc2c1 (stereo unspecified)	HEK cytotox inconclusive, NIH3T3 tox inconclusive, hNpr1 antagonist 11µM, Luciferase inh inconclusive, GPT2 inh inconclusive
COCCN1C(=O)[C@@H]2C[C@@H](CN2Cc2ccc(C(F)(F)F)cc2)Oc2ccccc21	HEK cytotox 79µM, NIH3T3 tox inconclusive, GPT2 inh inconclusive
Cc1ccc(NC(=O)c2ccc3c(c2)N(C)C2CCCN2C3=O)cc1 (stereo unspecified)	Luciferase inh 22µM
CCOC(=O)[C@@H]1[C@H]2c3ccccc3N(CCOC)C(=O)[C@H]2N(C(=O)c2ccccc2)[C@@H]1c1ccccc1	HEK cytotox 35µM, NIH3T3 tox inconclusive (no result: hNpr1 antagonist, Luciferase inh, GPT2 inh)
O=C(NCc1ccc2c(c1)OCO2)C1CCCCN1Cc1ccc(-c2ccsc2)cc1 (stereo unspecified)	HEK cytotox 22.4µM, NIH3T3 tox 12.6µM (no result: hNpr1 antagonist, Luciferase inh)
N#Cc1cccc(CN2Cc3[nH]cnc3C[C@H]2c2nc(-c3ccccc3)no2)c1	HEK cytotox 89µM, NIH3T3 tox inconclusive, Luciferase inh 63µM
COc1c[nH]c(CN2CCCC(CCc3ccccc3C)C2)cc1=O (stereo unspecified)	none
O=C(Cc1cccc(F)c1)N1CCC2(CC1)NC(=O)N(c1cccc(F)c1)N2	HEK cytotox inconclusive, NIH3T3 tox inconclusive
O=C1CCN(S(=O)(=O)c2ccccc2)CCCN(C(=O)C2CCCCC2)CCN1	none
O=C(Nc1ccc(Cl)cc1)N1CCN(Cc2ccccc2-c2cccnc2)CC1	HEK cytotox inconclusive, NIH3T3 tox 35µM (no result: hNpr1 antagonist, Luciferase inh)
CN1C(=O)[C@@H]2C[C@@H](CN2Cc2ccc3ccccc3n2)Oc2ccccc21	HEK cytotox inconclusive, NIH3T3 tox 79µM
Cc1cccc([S+](=O)([O-])N2CCC3(CC2)OCCN(Cc2ccccc2)C3=O)c1	NIH3T3 tox inconclusive
Cc1cccc(CN2CCCCCCNC(=O)CC2)c1	none
COc1ccc(-c2nc(CC3CCN(C(=O)c4ccnn4C)C3)no2)cc1 (stereo unspecified)	HEK cytotox inconclusive, NIH3T3 tox inconclusive, hNpr1 antagonist inconclusive
Cc1ncoc1C(=O)N1CCC2(CC1)CC(N(Cc1ccc(F)cc1)C1CC1)CCO2 (stereo unspecified)	HEK cytotox inconclusive
O=C1N(CC2CCOCC2)CCOC12CCN([S+](=O)([O-])c1cccs1)CC2	NIH3T3 tox inconclusive
COc1ccc(Nc2cnc3ccc(-c4ccc(F)cc4)nn23)cn1	HEK cytotox 50.1µM, NIH3T3 tox 35.5µM, GPT2 inh inconclusive
COc1ccc(CCNC(=O)CC(c2ccccc2OC)c2c[nH]c3ccccc23)cc1OC (stereo unspecified)	HEK cytotox inconclusive, NIH3T3 tox inconclusive
CCOC(=O)[C@H]1C[C@@H]2O[C@H]1[C@H]1CN(C(=O)OC)C[C@H]1[C@@H]2O	NIH3T3 tox inconclusive (no result: hNpr1 antagonist, Luciferase inh, GPT2 inh)
Cc1nc(CN2Cc3nc(-c4cc5ccccc5o4)ccc3OCC2=O)cs1	HEK cytotox 63µM, NIH3T3 tox inconclusive, hNpr1 antagonist inconclusive, Luciferase inh inconclusive
CC1(Cc2ccc3c(c2)OCO3)CCCN(C(=O)CCCn2ccnc2)C1 (stereo unspecified)	HEK cytotox 39.8µM, NIH3T3 tox inconclusive
COc1ccc(NC(=O)Cn2c(-c3ccccc3)nc(C)c(CCO)c2=O)cc1Cl	HEK cytotox 25.1µM, NIH3T3 tox inconclusive
COCc1ccc2c(c1)c(OC(C)(C)C(=O)N1CC(O)C1)nn2Cc1ccccc1	HEK cytotox inconclusive, NIH3T3 tox 100µM
CCOC(=O)C1=C(C)N=C2SC=C(CC(=O)Nc3ccc(C)c(C)c3)N2C1c1cccc(OC)c1 (stereo unspecified)	HEK cytotox 45µM, NIH3T3 tox 40µM
CCOc1ccc(C(=O)NC2CCN(c3cnn(CCOC)c(=O)c3)CC2)cc1	none
COCCNC(=O)c1ccc2nc(-c3cccc(C)n3)oc2c1	HEK cytotox inconclusive, NIH3T3 tox inconclusive (no result: hNpr1 antagonist, Luciferase inh)
O=C(NC1CCOCC1)C1CCCCN1Cc1ccc(-c2cccs2)cc1 (stereo unspecified)	HEK cytotox 45µM, NIH3T3 tox inconclusive (no result: hNpr1 antagonist, Luciferase inh)
Cc1cn2nc(-c3nc(C4CCCN(C(=O)c5ccc(C)c(F)c5)C4)no3)cc2c(=O)[nH]1 (stereo unspecified)	none
COc1cccc(-c2cc(C3CCN(C(=O)Nc4ccc(C)cc4C)CC3)[nH]n2)c1	HEK cytotox 45µM, NIH3T3 tox inconclusive
COc1cccc(-c2ccc(CN3CCCC(N[S+](=O)([O-])c4c(C)noc4C)C3)cc2)c1 (stereo unspecified)	HEK cytotox inconclusive, NIH3T3 tox 44.7µM (no result: hNpr1 antagonist, Luciferase inh)
COc1ccc(NC(=O)CC2CCCN(c3cnn(CC4CC4)c(=O)c3)C2)cc1 (stereo unspecified)	HEK cytotox inconclusive, NIH3T3 tox 28.2µM
Cc1ccc(CN2CCCC3(Cc4ccccc4CNC3=O)C2)cc1 (stereo unspecified)	none (no result: hNpr1 antagonist, Luciferase inh)
Cc1cc(Br)ccc1NC(=O)C[C@H]1NC(=O)c2ccccc2NC1=O	HEK cytotox inconclusive, NIH3T3 tox 20µM
COC(=O)[C@@H]1Cc2c([nH]c3ccccc23)[C@H]2C[C@@H](NCCCn3ccnc3)C[C@@H](c3ccc(Cl)c(F)c3)N21	HEK cytotox 28µM, NIH3T3 tox 25µM
CN1CC(=O)N(c2ccc(Cl)cc2)Cc2c1ncnc2N1CCCCC1	HEK cytotox inconclusive, GPT2 inh inconclusive
Cn1ccc2cc(-c3ccc4ncn(Cc5ccccn5)c(=O)c4n3)ccc21	NIH3T3 tox 89µM, Luciferase inh 45µM
COc1ccccc1C(=O)N1CC(CNC(=O)C2CC2)C2(C1)CN(c1ccccc1)C2 (stereo unspecified)	NIH3T3 tox inconclusive
COc1cccc(-c2cn3cc(C(=O)NC4CC4)nc3s2)c1	HEK cytotox inconclusive, NIH3T3 tox inconclusive (no result: hNpr1 antagonist, Luciferase inh)
COc1ccc(CN2CCC(N3Cc4cnc(C)n4C3=O)CC2)cc1	HEK cytotox inconclusive
Cc1noc(C)c1-c1cc2cc(C(C)C)oc2c(NC2CCN(C)CC2)n1	HEK cytotox 31.6µM, NIH3T3 tox inconclusive
CC(C)C[C@@H]1N[C@H](C(=O)N2CCOCC2)Cc2cn(Cc3nccn3C)c3cccc1c23	none
CC(C)c1ccccc1OCC(=O)c1ccc2c(c1)N(CC(=O)N1CCCCC1)C(=O)CO2	HEK cytotox inconclusive, NIH3T3 tox inconclusive
O=C(O)CCn1ncc2cc(OCC3CCN(C(=O)Oc4ccccc4Cl)CC3)ccc21	NIH3T3 tox 18µM, Luciferase inh inconclusive
